# Results from PubChem BioAssay (NCI).
# The panel holds about 83,000 compounds, 20% with a hit somewhere; the sample as a whole holds those more often.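 96-well plates, one dose, 48 hours. Percent growth reported; active if below 10.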 Unmarked numbers belong to inactive results. Activity calls are given as the source filed them.
# How the values were obtained:
# Test in all cases: NCI-60 one-dose screen, 48 h (100 = growth as untreated, 0 = no growth, -100 = all killed)
# Details in all cases: 10 µM unless noted
# [1] = system: HCT-15 colon
# [2] = system: HT29 colon
# [3] = system: SNB-75 CNS
# [4] = system: SNB-19 CNS
# [5] = system: PC-3 prostate
# [6] = system: SK-MEL-5 melanoma
# [7] = system: UACC-62 melanoma
# [8] = system: LOX IMVI melanoma
# [9] = system: SK-MEL-28 melanoma
# [10] = system: SN12C renal
# [11] = system: UO-31 renal
# [12] = system: TK-10 renal
# [13] = system: ACHN renal
# [14] = system: CAKI-1 renal
# [15] = system: CCRF-CEM leukemia
# [16] = system: MOLT-4 leukemia
# [17] = system: SK-MEL-2 melanoma
# [18] = system: A498 renal
# [19] = system: EKVX NSCLC
# [20] = system: U251 CNS
SMILES,growth [1],growth [2],growth [3],growth [4],growth [5],growth [6],growth [7],growth [8],growth [9],growth [10],growth [11],growth [12],growth [13],growth [14],growth [15],growth [16],growth [17],growth [18],growth [19],growth [20]
O=C1/C(=C/c2ccc(Cl)cc2Cl)CN(S(=O)(=O)c2ccccc2)C/C1=C\c1ccc(Cl)cc1Cl,-14.7% (active),-27.5% (active),27.8%,39.1%,6.14% (active),47.5%,2.57% (active),-58.7% (active),34.4%,-47.5% (active),-61.4% (active),-22.2% (active),2.01% (active),-66.1% (active),-13.2% (active),3.37% (active),–,–,–,–
COc1cccc(/C=C2/C(=O)N(Cc3ccco3)SC2=S)c1OC,97.2%,90.1%,71.8%,107%,103%,97.5%,93.8%,33.8%,101%,97.6%,93.4%,117%,102%,–,68.3%,92.1%,93.1%,–,–,–
NC1=CSC2=N/C(=C\c3ccc(Cl)cc3)C(=O)N12,66.7%,62.6%,87.4%,87%,80.6%,72.6%,90.3%,50.6%,96.3%,76.8%,58.2%,72.8%,88.3%,38.8%,-13.5% (active),8.12% (active),–,65.6%,–,–
O=C(O)C(O)C(O)C(=O)O.[NH-]C1CCCCC1[NH-].[Pt+2] (stereo not given),103%,111%,80.8%,101%,106%,103%,100%,112%,95.1%,–,97.9%,113%,101%,–,112%,105%,109%,125%,–,–
CCOC(=O)N1CCN(c2nc(Nc3cc(C)[nH]n3)c3ccccc3n2)CC1,40.4%,22.6%,-21.2% (active),89.2%,57.2%,57.9%,66.8%,24%,59.6%,45.8%,47.4%,40.9%,50.7%,20.8%,40.1%,69.1%,52.4%,-21.8% (active),–,–
CCCCCCCCCCCCCCCCNCCC[C@@H](C)[C@H]1CC[C@H]2[C@@H]3[C@H](OCCCN)C[C@@H]4C[C@H](OCCCN)CC[C@]4(C)[C@H]3C[C@H](OCCCN)[C@]12C,7.08% (active),-41% (active),-64.8% (active),-66.6% (active),-14.4% (active),3.14% (active),-64.2% (active),-60.4% (active),-64.7% (active),-82.9% (active),-52.5% (active),-60.3% (active),-26.5% (active),-70.8% (active),-45.5% (active),-33.7% (active),–,-5.88% (active),–,–
O=C1Nc2ccccc2/C1=C/C(=N/c1nnc(-c2ccccc2)s1)c1ccccc1,19.8%,-36.3% (active),78.7%,103%,78.4%,93.9%,71.5%,-86.3% (active),86.4%,41.8%,-87.2% (active),-39.7% (active),-54.8% (active),-10.2% (active),-45% (active),-24.2% (active),97.4%,106%,–,–
CC(=O)OCC(=O)C1CCC=CC1OC(C)=O (stereo not given),103%,107%,80.9%,93.5%,105%,97.7%,95.4%,96.1%,108%,99.4%,66.4%,110%,100%,93.4%,99.7%,95.9%,88.3%,110%,–,–
COc1ccc(/C=C2\N=C3SC=C(N)N3C2=O)cc1,20.7%,9.12% (active),25.2%,53.8%,20.6%,4.65% (active),23%,-47.5% (active),43.7%,20.4%,-4.09% (active),19.5%,33%,-33% (active),-40.2% (active),-15.9% (active),–,–,–,–
CN1CCCCC1CCN1c2ccccc2Sc2ccc(Cl)cc21 (stereo not given),49.3%,31.4%,7.16% (active),97%,59.5%,55.7%,77.9%,68.1%,75%,71.8%,30.1%,69.3%,58.2%,59.9%,39.3%,41%,71.2%,74.9%,–,–
CNC(=S)N/N=C/CSC/C=N/NC(=S)NC,87.8%,24.4%,88.1%,101%,57%,81.1%,89.2%,84.6%,99.3%,104%,71.7%,103%,99.6%,98.7%,20.4%,48.7%,98.7%,110%,–,–
COc1ccc2nc(NC(=O)c3cccnc3Nc3cc(OC)c(OC)c(OC)c3)sc2c1,56.3%,11.9%,14.1%,26.4%,–,15.5%,57.2%,37.1%,24.1%,18.5%,–,–,58%,5.14% (active),48.6%,56.7%,48%,-64.4% (active),36.3%,–
O=C1C=CC(=O)N1c1ccc(Cc2ccc(N3C(=O)C=CC3=O)cc2)cc1,91.1%,133%,164%,–,91.2%,96.3%,83.7%,96.1%,120%,96.1%,81.9%,92.4%,94.1%,65.7%,89.5%,21.8%,112%,91.2%,109%,96.8%
COc1cc(-c2nc3ccccc3s2)ccc1NC(=O)COc1ccc(Cl)cc1,85.8%,34.9%,21.3%,–,49.8%,73.7%,36.1%,64.7%,58.6%,58.6%,47.3%,35.6%,40%,6.38% (active),98.5%,86%,78.5%,97.3%,57.4%,41.9%
CN(C)c1ccc(/C=C\C2=[N+](C)c3ccccc3C2(C)C)cc1,63.2%,10.5%,31.3%,–,-4.73% (active),3.41% (active),15.9%,16.1%,37.5%,-1.45% (active),55%,27.8%,4.49% (active),13.4%,14.6%,15.7%,-3.85% (active),48.2%,8.84% (active),11%
O=C1Nc2ccccc2C12CC(c1ccccc1)=NN2 (stereo not given),33%,8.14% (active),38.4%,68.7%,48.2%,30.5%,46.7%,48.4%,56.8%,–,57.6%,–,59.3%,22.8%,49.2%,38.7%,–,63.7%,–,–
O=C(O)c1ccc2c(c1Sc1ccccc1)C(=O)c1ccccc1C2=O,109%,96%,78.1%,–,88.3%,93.6%,87.5%,89.5%,139%,96.6%,77%,86.5%,95.3%,84.4%,91.9%,113%,90.5%,114%,36.1%,103%
